According to the supplement of paper PMC12632987:

B1: GBRAPL2_128_7296 (protein)
chain: MKIVEIDIDVENEEEAELVLEILEEISKKSSPEVKKLMDAAKDMVESLKEDGYDEKATVVDILSEEDAKELEELYKEEAKKYGEEKVKKIIKLEIDEIPP
B2: GBRAPL2_128_7286 (protein)
chain: MKLVEIDIDIKNKEEYELAKAVLDDIAKNSSPKVAKLADAAKDMAEEAAKEGYKEKVTVADILTDEEAEELKKLLEELKEKYGKEKVEKVIKLTVDDLPP
B3: GBRAPL2_128_7295 (protein)
chain: MKIVEIDIDIKNEEEAELVKEIFKEIAEKSSPEIKKLMDAAIDMVESLKEDGYDEKGTVVDILSKEDAEELKKLYEEEAEKYGKEKVEKIIKLEISDIPP
B4: GBRAPL2_128_7280 (protein)
chain: MKLVEISVTVENEEEYELAKKVLTEIAEKGSPEVAKLADAALDLVESNKEDGFDEAVVAVDILSEEDAEELKELYEELAEKYGKEKVEKVIQVEVDDIPP
B5: GBRAPL2_128_7298 (protein)
chain: MKLVEIDIDIENEEEAKLVLEILDEIAKRGSPEVKKLADAAKDLAESLAESGYGEKGTVVDILSEEDAEELKKLYEELAKEYGEEKVKKRIKLEVDDIPP
B6: GBRAPL2_128_7283 (protein)
chain: MKLVEIDITVKNEEEYKLAKEVLKEIAEKGSPAVAKLADAALDMLESEKEEGFKDGVTVADILTEEEAEELKKLYEELAKKYGEEKVKKIIELTVDDIPP
B7: GBRAPL2_128_7276 (protein)
chain: KKIVSIDVDLKDEESYELALKILEEIAEKSSPKVKELAEAAKDLAEAAKEEGFGETVTAVDILSDEEVEELKKIYAEIKKKYGEEKVNSVVKIEIDELKP
B8: GBRAPL2_128_7287 (protein)
chain: MKLVTIDITIENEEEYELAEKVLEELARRGSPAVADLADAALDMVRSAKEDGYNENVAVTDILSPEDAAELKALLEELAKEYGEEKVNRIIKLEVDDIPP
B9: GBRAPL2_151_7305 (protein)
chain: SEKEKAIELLEEAAKAAEEAIKKLSEEQELAKTEFELIAGGLEALAILVEETDDEEEIKRLIKEAAELTEDAAKLAEELGLEEEAKKLKEISKELKKLAE
B10: GBRAPL2_128_7292 (protein)
chain: MKLVEIDLDIKNEEEYELAKKVLTELARESSPAVADLANAALDMVEEAKKDGFKDKYVVADVLSPEDAAELEALFNRLAERYGAEKVRKVIQLEVSDIPP
B11: GBRAPL2_151_7302 (protein)
chain: SWKEKIIKALEEAAKIAEEAVEKLSESQELEKTEFELIAGGLDALRALIEETDDEEEIRRLARRAAELTKDGAEIAKKLGLEEEAEKFEKRAKELEELAE
B12: GBRAPL2_128_7293 (protein)
chain: MKIVEVDIEIKNEEEAEKVKAAFDEIAERGSPAVAKLADAAKDMAESLLEDGFDEKGTVVDVLSDEDAAELRELYEELAKEYGEEFMNENIKLTIDDIPP
B13: GBRAPL2_128_7291 (protein)
chain: MKLVEISVKVENEEEYELAKKVLSDIAEKSSPEVAKLADAARDMLEENKEEGYNVGVTVADILSEEQAEELRKLFEEVAKEYGKEKVEKIIELTVDDLPP
B14: GBRAPL2_128_7274 (protein)
chain: MKIVEIDIDIKNEEQYELALEVLDRIAANSSPAVADLADAARDLAESAKEEGFDENVSAVDVLSDEDAAELQAIYDEIAAELGEEKVNSVVKLTIDPLEP
B15: GBRAPL2_128_7299 (protein)
chain: MKLVEIDITIENKEEAELVKKILEEIAKKGSEEVKKLADAAKDLAETLAEEGYGEKGTVVDILSDEDAEELKKLYEELAEKYGKEKVEKRIKLEVDDIPP
B16: GBRAPL2_128_7285 (protein)
chain: MKLVTIDIKVENEEEYELAKKVLDEIAEEGSPAVAKLADAARDMLESEKEEGFKDGVSVADILSDEEAEELKELYEKLAEKYGKEKVNKIIELTVDDLPP
B17: GBRAPL2_151_7303 (protein)
chain: GWKEEAIKALEEAAKAAEEAAKALSPEHELERTELELLAGGFEADAILIEETDDEEEIKRLVKEAAEMAKDAAKLAKKLGLEKEAKKLEKIAEKLKKLAE
B18: GBRAPL2_128_7281 (protein)
chain: MKLVTIDIDVENEEEYELVKKVLDEIIEKGSPEVADLADAAKDMLEESKKEGFKEKVSVADILSDEEAEELKKLFEELAKKYGEEKVNKHIELEIDDLPP
B19: GBRAPL2_128_7290 (protein)
chain: MKLVTIDVTIKNEEEYNLAVKVLKELAEKGSPKVADLADAARDMVEEAKKEGYNENVSVADILSEEDAEELKKLYEELAKKYGEEKVKSIIKLTIDDIPP
B20: GBRAPL2_128_7282 (protein)
chain: MKLVTIDVTVENEEEYNLAVEVFDEIIEEGSEKVADLADAAKDMLESSKENGYKENVSVADILSDEDAEELRELFEELAKKYGEEKVKKIIELTIDDLPP
B21: GBRAPL2_151_7300 (protein)
chain: EWKEEAIKALEEAAKIAEEAVEKLDESQELEKTEFELIAGGLDALKALIEETDDEEKIREYVKRGAELVKDAAKIAKELGLEEEAKKFEKLAKKLEELSK
B22: GBRAPL2_151_7301 (protein)
chain: SWKEEAIKALEEAAKIAEEAVEKLSEEQELEKTEFELIAGGMDALKALIEETDDEELIKKYVERGAELVKDAAEIAKELGLEELAKKFEKLAKELEKLSK
B23: GBRAPL2_128_7279 (protein)
chain: MKIVEIDIDVENEEEYKLAKEVLEKIAEEGSPEVAKLADAALDLVEENEEDGFDEKFTAVDILSEEDAEELKELFEELAEKLGKEKVEKVIKLEIDDIPP
B24: GBRAPL2_128_7294 (protein)
chain: MKIVEIDLDIKNEEEANLAKEILKEIAAKSSEKVKDLMDAAIDMVESLEEDGYDEKATVVDVLSEEDAEELKKLYEEEAKKYGEEKVNKIIKLEISDIPP
B25: GBRAPL2_128_7288 (protein)
chain: MKLVTLDVDVEDEEEYELALEVLTRLAERGSPAVARLADAARDMVEEAKEEGYDEEVAVTDILSEEDAEELRALYEELAAELGAERVSRVIRLEVDDLPP
B26: GBRAPL2_128_7289 (protein)
chain: MKLVTLDIDIENEEEFKLAKKVLEELAKKGSPAVADLANAALDMVEEAEKDGYNEKVSVADILSEEDAEELKKLLEELAKKYGEEKVKKIIKLEIDELPP
B27: GBRAPL2_128_7278 (protein)
chain: MKLVEIDIDIKNEEEYELAKKVLKRIAEEGSPEVSKLADAALDLVEENKEEGFKYSRTVVDILSEEDAEELKELFEKLAEEYGKEKVEKVIKLEIDDIPP
B28: GBRAPL2_128_7297 (protein)
chain: MKLVEIDIDINNEEEAKLVIEVLEEIAKEGSEEVKKLAEAAKDLAESLAEEGYGEKGTVVDILSEEDAKELKELYEKLSKKYGKEKIEKRIKLEVDDIPP
B29: GBRAPL2_128_7284 (protein)
chain: MKLVEIDITVKNEEEYELVLKVLTEIAERGSPAVAKLADAAKDMVEEEKKEGFKDGVTVADVLSDEDAAELKALYEELAEKYGKEKVNKHIKLTVDDLPP
B30: GBRAPL2_151_7304 (protein)
chain: GWKEEAIKALEKAAKAAEEAAAALPESQELERTELELLAGGFEADAILIEETDDEEEIKRLVKEAAERAEDAAKLAKKLGLEEQAKKLEKIAKELKKLAK
B31: GBRAPL2_128_7273 (protein)
chain: MYLVEIDIDVKDEESYNLAVEILDEIAKNSSEKVKDLAEAARDMAEIAYENGFDEKVVVVDIVSEEEAEELKKIYEEIKKKKGEEKVNSVVELEIDEVEP
B32: GBRAPL2_128_7275 (protein)
chain: MKIVEIDVDIKNEEQYNLALEILDEIAENSSPAVADLADAAKDLAESSKERGFDENVTAVDVLSEEDAEELRRIYEEIAEKLGREKVESVVRLEISDLEP

Molecular target: GABARAPL2, P60520
Assay: median log2 fold change of GCK-ALFA target abundance (FLAG IP / Myc IP barcode read proportion) (log2 ratio); each designed protein is fused to an ALFA-tag nanobody in HEK293 cells to bring the named protein to FLAG-tagged glucokinase (GCK); Myc marks an untargeted standard; higher = target protein stabilised (more abundant)
Settings: target protein: 3xFLAG-MCP-GCK-ALFA reporter; HEK293 landing pad (RPLP)
Procedure, shortened: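 Sequencing of reverse-transcribed, amplified circular RNA barcodes from anti-FLAG and anti-Myc immunoprecipitates provided the readout for an ALFA-nanobody-fused binder library recombined into HEK293 landing-pad cells. Those cells were induced with 2 μg mL^−1 doxycycline, transfected with a plasmid expressing a FLAG-tagged target and a Myc-tagged standard, and lysed after 48 h. Target abundance is the per-binder median log2 ratio of FLAG to Myc barcode read proportions. Only barcodes at a proportion of ≥10^−7 in both replicates and binders with ≥3 barcodes per replicate were kept, with a 10^−6 pseudocount added before the two replicates were pooled.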

Chain of GABARAPL2, P60520 (P60520 whole entry, the tested form may be a part): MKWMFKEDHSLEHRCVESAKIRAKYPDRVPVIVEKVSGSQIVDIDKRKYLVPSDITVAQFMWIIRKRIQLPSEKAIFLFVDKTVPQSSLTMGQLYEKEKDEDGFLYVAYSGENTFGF

| Binder | median log2 fold change |
| --- | --- |
| B1 | -0.305 |
| B2 | -0.551 |
| B3 | -0.663 |
| B4 | -0.794 |
| B5 | -0.397 |
| B6 | -0.458 |
| B7 | -0.258 |
| B8 | -0.633 |
| B9 | -0.356 |
| B10 | -0.166 |
| B11 | 0.2 |
| B12 | -0.421 |
| B13 | 0.0557 |
| B14 | -0.506 |
| B15 | -0.468 |
| B16 | -0.134 |

| Binder | median log2 fold change |
| --- | --- |
| B17 | 0.179 |
| B18 | -0.33 |
| B19 | -0.128 |
| B20 | -0.381 |
| B21 | 0.271 |
| B22 | 0.0733 |
| B23 | -0.539 |
| B24 | 0.042 |
| B25 | -0.203 |
| B26 | -0.0985 |
| B27 | 0.112 |
| B28 | -0.194 |
| B29 | -0.0335 |
| B30 | 0.0343 |
| B31 | -0.586 |
| B32 | -0.585 |
